M1 PAM: human CHRM1 positive allosteric modulation; activation, % at 3 µM; 360,000 tested, 0.088% active; P11229; CHO-K1 hM1, Fluo-8 calcium fluorescence, ACh EC20; 0% = ACh EC20, 100% = maximal ACh; in the data active means activation above about 19%, passing the limit was not always enough
Target sequence (P11229 whole entry, looked up): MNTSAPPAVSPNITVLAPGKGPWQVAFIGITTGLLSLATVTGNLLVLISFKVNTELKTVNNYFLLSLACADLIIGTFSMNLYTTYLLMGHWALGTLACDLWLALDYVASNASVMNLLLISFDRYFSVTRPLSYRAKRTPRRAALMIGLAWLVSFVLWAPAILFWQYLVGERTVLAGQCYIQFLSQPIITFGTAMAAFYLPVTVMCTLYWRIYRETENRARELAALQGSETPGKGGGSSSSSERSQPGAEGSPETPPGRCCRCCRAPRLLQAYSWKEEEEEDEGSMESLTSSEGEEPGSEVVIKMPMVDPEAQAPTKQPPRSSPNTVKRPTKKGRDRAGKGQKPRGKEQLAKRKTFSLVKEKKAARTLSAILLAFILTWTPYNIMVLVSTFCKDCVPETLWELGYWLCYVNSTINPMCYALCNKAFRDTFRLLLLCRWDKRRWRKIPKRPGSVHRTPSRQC
M1 antag: blocks human M1 muscarinic receptor | P11229 | CHO-K1 hM1, Fluo-8 calcium fluorescence, ACh EC80 antagonist | inhibition, % at 3 µM | 360,000 tested, 1.3% active | AID 588852;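 active means percent inhibition above its own plate's cutoff, namely the mean of that plate's compound wells plus 3 SD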;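 further: peak over basal fluorescence ratio during 140 s after agonist addition; 0% = ACh EC80 plus DMSO and 100% = DMSO alone without agonist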
CHO-K1 Ca antag: M1 antagonist counterscreen hit in parental CHO-K1 cells. 360,000 tested, 0.6% active. inhibition, % at 3 µM. AID 602250. ATP-induced calcium, Fluo-8 fluorescence;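 active means inhibition above a per-plate cutoff, the plate's mean sample inhibition plus 3 SD, cut at about 24% in these data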;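 further: 0% = DMSO plus EC80 ATP and 100% = DMSO alone without ATP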
M1 PAM parental: counter-screen for M1 PAMs: effect in parental CHO-K1 cells | 360,000 tested, 0.02% active | ATP EC20, Fluo-8 calcium fluorescence; 0% at ATP EC20, 100% at ATP max | activation, % at 3 µM;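 active means activation above the run cutoff, the mean activation of all test compounds plus 3 SD, cut at about 40% in these data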;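 further: peak over basal fluorescence ratio in a 140 s read after ATP addition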
CHO-K1 Ca ag: counter-screen for M1 agonists: effect in parental CHO-K1 cells; activation, % at 3 µM; AID 602248; 360,000 tested, 0.48% active; Fluo-8 calcium fluorescence; scaled to maximal ATP response, vehicle zero; in the data active means activation above about 15%;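 further: untransfected CHO-K1 host cells lacking M1 receptor as counterscreen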
CHRM1 agonist: activates human CHRM1 receptor | P11229 | CHO-K1 hM1, Fluo-8 calcium fluorescence, agonist mode; 0% DMSO, 100% acetylcholine EC100 | activation, % at 3 µM | 360,000 tested, 0.33% active | AID 588814;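 active means activation above the run's mean compound activation plus 3 SD, cut at about 16% in these data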;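 further: peak over basal fluorescence ratio within a 140 s kinetic read after compound addition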
The depositor's hits bear a star; . = no result given; ! = a repeat was not active. Compounds with a hit are over-represented: about 2.3% of the library has one in this group of screens.

SMILES	M1 PAM	M1 antag	CHO-K1 Ca antag	M1 PAM parental	CHO-K1 Ca ag	CHRM1 agonist
COC(=O)c1c(C)[nH]c(C(=O)COC(=O)CCc2ccc(OC)c(OC)c2)c1C	8.4	-3.8	-5.0	14.2	0.1	-0.8
C[C@H](CO)N1C[C@H](C)[C@@H](CN(C)Cc2cccc(F)c2)Oc2cc(-c3cccc(C#N)c3)ccc2S1(=O)=O	-1.2	-9.5	-6.3	-1.3	-0.3	-1.4
c1ccc(CNc2ncnc3nc[nH]c23)cc1	2.1	-20.5	7.4	9.5	-0.6	-1.2
CN(C)CC/C=C1\c2ccc(F)cc2Sc2cc(F)c(Cl)cc21	-28.3	100.1*	0.1	18.8	2.5	-9.4
CCOC(=O)C1=CCCN(S(=O)(=O)c2ccc(C)cc2)C1	0.6	9.8	5.5	15.3	2.9	-4.2
O=Cc1ccc2c(c1)OCCOCCOCCOCCO2	3.8	-5.9	2.3	-2.9	0.4	-1.0
Cc1ccc(S(=O)(=O)NN=CC2(c3ccccc3)CC2)cc1	5.9	-19.9	-4.5	42.0*	-0.4	-3.0
Cc1ccc(S(=O)(=O)NCCC(=O)N2CCN(c3cccc(Cl)c3)CC2)cc1C	6.0	-10.7	-6.7	4.2	6.1	-0.7
CCNC(=O)C1CCCN(C(=O)c2cccc(OC(F)(F)F)c2)CC1 (stereo unspecified)	3.3	-14.1	2.9	6.7	5.1	2.8
Cc1ccc2c(c1)c(C)c(C)n2CC(O)CN1CCCCC1C (stereo unspecified)	-2.9	-0.8	0.5	-3.6	0.0	-12.1
CN(C)C1CCCCC=CC(=O)NC1 (stereo unspecified)	9.5	-10.8	-12.7	18.6	1.0	-2.5
Cc1c(N2CCCCC2)[nH]c2ccccc12	1.4	-2.4	-4.0	0.3	0.6	-8.5
C[C@@H]1CN([C@@H](C)CO)C(=O)CCCn2nncc2CO[C@H]1CN(C)Cc1ccc2cccnc2c1	4.9	-11.1	-6.2	-3.4	0.1	-8.9
CCCCOCCCNC(=O)C[C@@H]1C[C@@]2(C(=O)OCC)CCC=C2N(Cc2cccc3ccccc23)C1=O	.	.	-16.5	-3.5	-1.0	.
CCSc1nnc(NC(=O)CC)s1	3.8	-2.5	-4.9	17.8	-0.2	16.3*
Nc1ncnc2c1ncn2C1CCCO1 (stereo unspecified)	-10.5	-17.1	-1.5	-0.1	0.3	19.5*
N#CC(C#N)=C1C=C2C=C(N3CCOCC3)CCC2CC1 (stereo unspecified)	-24.6	57.8*	23.0	-13.6	65.5*	124.3*
OC[C@@H]1CN(Cc2cccnc2)C[C@H](n2cnc3c(N4CCN(c5ccccc5)CC4)ncnc32)O1	-3.7	-7.0	-9.9	8.2	4.4	-0.9
COC(=O)N/N=C/c1cn(CCOc2ccc(OC)cc2)c2ccccc12	-9.4	15.0	0.3	7.1	15.1*	-2.3
CC(C)(C)c1ccc(C(O)c2ncc(-c3ccc(F)cc3)[nH]2)cc1 (stereo unspecified)	5.0	-7.3	-2.3	-9.9	1.0	-1.9
CCc1nc2ccc(C(=O)Nc3cc(-c4ccccc4)ccc3OC)cn2c1N(C)CCC(C)C	8.5	-20.1	-12.9	10.7	36.8*	-2.0
O=C(/C=C/c1cccc(Cl)c1)NCc1ccccc1	-10.3	41.2*	-10.4	5.6	-0.7	-5.7
CN(C)CC/C=C1\c2ccccc2Sc2cc(F)c(Cl)cc21	-23.8	99.9*	-4.8	25.2	2.2	-3.0
C[n+]1c2cc(N)ccc2cc2ccc(N)cc21	-17.1	14.4	25.2*!	3.5	210.1*	204.7*
Cc1cc(C)n(-c2cccc3cccnc23)n1	-5.6	11.3	-0.1	0.2	0.3	-2.5
SMILES	M1 PAM	M1 antag	CHO-K1 Ca antag	M1 PAM parental	CHO-K1 Ca ag	CHRM1 agonist
CCOC(=O)c1nnc(-c2cccs2)nc1NC(C)C	9.6	-7.8	25.4*	-5.2	-0.1	-2.4
CC(C)Cc1ccc(C(C)NC(=O)c2ccc(=O)[nH]c2)cc1 (stereo unspecified)	1.4	11.3	3.9	-7.9	15.4*	12.4
C=CCn1c(SCC(=O)NCc2ccco2)nc2ccccc2c1=O	-32.6	99.9*	22.6	-13.1	0.2	-12.9
Cc1ccc2oc(NC(=O)N3CCOCC3)cc(=O)c2c1	9.9	-6.5	31.2*	-4.0	0.1	-0.9
NC(=O)C[N+]1(CC#CC(O)(c2ccccc2)c2ccccc2)CCCC1	-32.8	91.8*	-7.8	5.5	-0.1	-13.0
CCCc1ncc(C(O)(c2ccccc2)c2ccccc2)n1C	-32.2	93.9*	-4.0	18.4	0.7	-13.1
Cc1ccccc1C(=O)OC1CCN(C)CC1	-20.5	35.4*	-3.0	11.6	2.6	-8.6
CC(C)CC1C(=O)N(Cc2cn(CCC3OCCCO3)nn2)CCS(=O)(=O)N1Cc1ccc(-c2ccc(Cl)c(Cl)c2)cc1 (stereo unspecified)	7.0	-12.0	-7.5	18.4	2.5	-2.1
CCOc1cccc(/C=C(/C#N)c2nc3ccccc3[nH]2)c1OCC(=O)O	4.2	-10.7	-3.5	13.9	1.0	-0.7
O=C1C(Cl)=C(N2CCCCCC2)C(=O)N1c1ccc(Br)cc1	-5.8	0.5	-10.1	-1.0	0.0	-8.6
O=C(COc1c(F)c(F)cc(F)c1F)NC(=O)NC1CCCC1	-21.1	31.0*	-3.5	16.7	0.0	-5.9
CC(C)c1ccc(OCC(=O)Nc2ccc(S(=O)(=O)Nc3ccccn3)cc2)cc1	5.5	-4.0	-19.9	13.1	5.1	24.2*
O=C1c2cccc3c(O)ccc(c23)C(=O)N1c1ccc(Cl)cc1	-30.1	44.8*	6.8	-19.8	18.4*	77.5*
COc1ccc(C(=O)C2CCN(C(=S)NCCc3ccccc3)CC2)cc1	6.9	-0.5	-18.7	22.7	5.9	-3.3
CCn1c(C)cc(C(=O)CSc2nnc(C3CC3)n2C2CC2)c1C	5.0	-8.1	-0.6	-8.3	0.1	-5.8
Cc1ccc(-n2c(Cc3cccs3)nnc2SCC(=O)Nc2ccc(S(N)(=O)=O)cc2)cc1	12.5	6.7	25.1*	-8.2	-0.4	-0.8
Cc1c(C(=O)N(C)Cc2ccc(F)cc2)sc(=O)n1Cc1ccc(Cl)c(Cl)c1	2.4	-6.8	-1.0	8.2	0.7	2.5
COc1ccc(CNC(=O)CCS(=O)(=O)c2ccc3nc(C)sc3c2)cc1	4.3	0.4	0.6	4.0	-0.3	-4.3

Screens (PubChem BioAssay)
